Only a selection was taken, and hits are over-represented in it overall.
BL2 CD40 inh = CD40 pathway inhibition in BL2 cells; AID 1053188; BL2 NF-kB luciferase reporter, CD40L-induced, 4 h; 83,000 tested, 0.94% active; inhibition, % at 10 µM;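 active = mean inhibition of at least 50% with a set share of replicates also reaching that level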;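 note: 0% = neutral control wells and 100% = IKK inhibitor VII at 50 µM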
Starred values were filed as active, the others as inactive; ! = not confirmed by another sample; [ ] = dose if it differs, or a comment.

SMILES | BL2 CD40 inh
CCc1nc(SCc2ccc(C(=O)OC)o2)n[nH]1 | 0
COCCCNc1ccn2nc(-c3ccccc3)cc2n1 | 60*
CCCCNC(=O)C1(C)CCN1C(=O)c1ccccc1Br (centres undefined) | 9
CCN1[C@@H]2c3ccc(-c4cccc(F)c4)c(=O)n3C[C@@H]2[C@@H](CO)[C@@H]1C(=O)NCCCN(C)C | -6[25 µM]
CCN(CC)c1ccc2nc3ccc(N)cc3[n+](-c3ccccc3)c2c1 | 88*
O=C(Cc1cccc([N+](=O)[O-])c1)Nc1ccccc1 | -2
CCCC(CC)Sc1nc2c([nH]1)c(=S)n(C)c(=O)n2C (centres undefined) | -45
Cc1ccc(CN(C)C[C@@H]2OCc3cn(nn3)CCCC(=O)N([C@H](C)CO)C[C@H]2C)cc1 | -7
C[C@@H]1CN([C@@H](C)CO)C(=O)c2c(c3ccccc3n2C)-c2ccccc2CO[C@H]1CN(C)S(=O)(=O)c1cccc(C#N)c1 | 3
COc1cccc(-c2cc3nc4c(c(NCC(C)(C)CN(C)C)n3n2)CCCC4)c1 | 63*
CCCC#Cc1ccc2c(c1)[C@@H]1[C@@H](CCN1C(=O)C1CCCCC1)[C@@H](CO)N2 | 3[25 µM]
O=C(C1CC1)N1C[C@@H]2N[C@H](C1)C2c1ccc(-c2cccc(F)c2)cc1 (some centres undefined) | 60*!
CCS(=O)(=O)N(C)C[C@@H]1OCc2ccccc2-c2c(n(C)c3ccccc23)C(=O)N([C@@H](C)CO)C[C@@H]1C | -3
COc1ccccc1CN(C)C[C@H]1OCc2ccccc2-c2ccccc2C(=O)N([C@@H](C)CO)C[C@H]1C | -8[25 µM]
C[C@H]1CN([C@@H](C)CO)C(=O)CCCn2cc(nn2)CO[C@@H]1CN(C)Cc1ccc2c(c1)OCCO2 | -15
Cn1c(=O)c(C(=O)c2ccccc2)c(O)c2ccccc21 | 6
CC(C)NC(=O)Nc1ccc2c(c1)CC(=O)N(C)C[C@@H](C)[C@H](CN(C)C(=O)NC(C)C)O2 | 3
COc1ccc(S(=O)(=O)N(C)C[C@@H]2OCc3cn(nn3)CCCC(=O)N([C@@H](C)CO)C[C@@H]2C)cc1 | -8[25 µM]
C[C@H](CO)N1C[C@H](C)[C@H](CN(C)C(=O)Nc2cccc(C(F)(F)F)c2)OCc2ccccc2-c2c(n(C)c3ccccc23)C1=O | 37[25 µM]
N#Cc1c(NCCCO)nc(NCc2ccccc2)c2c1CCN(Cc1ccccc1)C2 | -1
CC1CN(Cc2ccccc2)C(=O)N(c2ccccc2)C1=O (centres undefined) | -3
O=C(/C=C/c1ccccc1)Nc1cccc(C(=O)O)c1 | 82*
O=C(NC1CCCC1)[C@H]1[C@H](CO)[C@H]2Cn3c(ccc(-c4cccc(F)c4)c3=O)[C@@H]1N2 | 0[25 µM]
C[C@@H]1COCn2nncc2CC[C@H](Cc2ccccc2)C(=O)N1 | 4
Nc1nc(N)c2cc(Sc3cccc(C(F)(F)F)c3)ccc2n1 | 31
SMILES | BL2 CD40 inh
O=C(Cc1ccncc1)Nc1ccc2c(c1)[C@@H]1C[C@@H](CC(=O)N3CCc4ccccc4C3)O[C@H](CO)[C@@H]1O2 | 4[25 µM]
CN(C)C(=O)c1ccc(-c2ccc(C3[C@H]4CNC[C@@H]3N4CC3CCCCC3)cc2)cc1 (some centres undefined) | -3[25 µM]
O=C(Nc1cccc2ncccc12)c1cc2ccccc2o1 | -10
O=C(NCC[C@@H]1CC[C@H](NS(=O)(=O)c2ccc(F)cc2)[C@H](CO)O1)Nc1ccc(Cl)cc1 | -14
O=C(CCNC(=O)c1ccccc1Cl)Nc1nc2ccccc2[nH]1 | -11
CCCCC(CC)C(=O)Nc1ncc([N+](=O)[O-])s1 (centres undefined) | 8
Cc1ccc(/C=C2/CNC/C(=C\c3ccc(C)cc3)C2=O)cc1 | 65*[25 µM]
CCNC(=O)[C@H]1[C@H](CO)[C@H]2Cn3c(ccc(-c4cccc(OC)c4)c3=O)[C@H]2N1C(=O)NC(C)C | 0[25 µM]
Cc1ccc(C)c(NC(=O)CN(C)C(=O)CSCc2c(C)noc2C)c1 | 29*
CO[C@@H](CN(C)Cc1cc(F)ccc1F)[C@H](C)CN(C(=O)Nc1ccc(C(F)(F)F)cc1)[C@H](C)CO | -9[25 µM]
COCC(=O)Nc1ccc2c(c1)[C@@H]1C[C@@H](CC(=O)N3CCOCC3)O[C@H](CO)[C@@H]1O2 | 1[25 µM]
COc1ccc(-c2ccc3c(c2)[C@@H]2[C@@H](CCN2C(=O)Cc2ccccc2)[C@@H](CO)N3C)cc1 | 3[25 µM]
COCC(=O)N1[C@H](C#N)[C@@H](c2ccccc2-c2ccccc2F)[C@@H]1CO | -7[25 µM]
CC(=O)N(C)C[C@@H]1Oc2ccc(NC(=O)NC(C)C)cc2CC(=O)N(C)C[C@@H]1C | 1
CC(=O)Nc1ccc(S(=O)(=O)CC(=O)CS(=O)(=O)c2ccc(NC(C)=O)cc2)cc1 | 5
Cc1cc(C)nc(NNS(=O)(=O)c2ccc(Cl)cc2)n1 | 3
CN1CCc2c(C#N)c(N3CCCCC3)nc(NCc3ccccc3)c2C1 | 35*
O=C(Cn1cnc2ccccc2c1=O)c1ccc2c(c1)OCCO2 | -58
